About 83,000 compounds went through this panel and 20% of them were active in at least one assay; those are over-represented in the sample as a whole.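 Activity criterion: percent growth below 10, measured after cells in 96-well plates were exposed to a single compound concentration for 48 hours.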 Values without a mark were called inactive. The source made the active and inactive calls.

The subject of the experiment is NCI/ADR-RES ovarian. The experiment can be described thus: NCI-60 one-dose screen, 48 h (100 = growth as untreated, 0 = no growth, -100 = all killed). As to conditions: 10 µM unless noted. As to the method:
Growth inhibition of the NCI/ADR-RES human […] tumor cell line is measured as a screen for anti-cancer activity. Cells are grown in 96 well plates and exposed to the test compound for 48 hours. Compounds are tested at a single concentration, which is 10^-5 M for most compounds. The reported endpoint is percent growth (GI% or GIPRCNT), where numbers from 0 - 100% represent growth inhibition, and numbers from -100% - 0 represent cell death. For example, a value of 40 represents 60% growth inhibition. A value of 0 means no net growth occurred over the course of the experiment. A value of -40 indicates 40% of cells at the beginning of the experiment died by the end of the experiment. A value of -100 means all cells are dead at the end of the experiment.
NCI-60 Human Tumor Cell Lines Screen was performed using the standard one-dose NCI protocol, which is described in more detail at https://dtp.cancer.gov/discovery_development/nci-60/default.htm.
Compounds with GIPRCNT values below 10 were considered active. Activity score was based on GIPRCNT using the following formula: […]
Score is 0 for GIPRCNT values of 100 or above, 50 for GIPRCNT values of 0, and 100 for GIPRCNT values of -100.
In the case of `N#Cc1c(-c2ccc(Cl)cc2)nc(NN=Cc2cccc(O)c2)nc1N1CCOCC1`, the growth was 64.9%.
Turning to `COc1ccc(/C=N/NC(=O)CCN2c3ccccc3Sc3ccccc32)cc1`, the growth was 69.4%.
`C=CCc1c2c(c(OC)c3ccoc13)C(=O)/C(=C/c1ccccc1OC)O2`: the growth is 35.2%.
The value for `COC(=O)c1cc(-c2ccc(S(C)(=O)=O)cc2)[nH]c1N/N=C/c1c(Cl)cccc1Cl` was 3.91% (active); that for `COC(C(=O)[C@@H](O)[C@@H](C)O)[C@@H]1Cc2cc3cc(O[C@H]4C[C@@H](O[C@H]5C[C@@H](O)[C@H](O)C(C)O5)[C@H](O)C(C)O4)c(C)c(O)c3c(O)c2C(=O)[C@H]1O[C@H]1C[C@@H](O[C@H]2C[C@@H](O[C@H]3C[C@@H](O)[C@H](OC)C(C)O3)[C@@H](O)C(C)O2)[C@H](O)C(C)O1` (stereo not given in full) was 59.5%.
The result for `Cc1ccc(-c2nc3nc(-c4ccccc4)nc(N4CCNCC4)c3o2)cc1` reads -58.1% (active).
Regarding `O=C(Nc1cc(Cl)ccc1O)c1ccc(Nc2ccnc(C(F)(F)F)c2)cc1`, the growth is 35.1%.
The value for `COc1cc(N2C(=O)[C@H](O)C2c2ccc(SC)cc2)cc(OC)c1OC` (stereo not given in full) was 14.2%; that for `CN1CCN(Cc2ccc(NC(=O)c3cncc(C#Cc4cnc(N)c5ccccc45)c3)cc2C(F)(F)F)CC1` was -65.7% (active); that for `CC(=O)OC[C@]12CCC(C)(C)C[C@H]1[C@@]1(O)[C@H](O)C[C@@H]3[C@@]4(C)CCCNC(C)(C)[C@@H]4CC[C@@]3(C)[C@]1(C)CC2` was 113%.
The result for `O=S(=O)(Nc1ccccc1)c1ccc(C2CC3(Cl)C(Cl)=C(Cl)C2(Cl)C3(Cl)Cl)cc1` (stereo not given) reads 24.1%; that for `COc1cc(/C=C/C(=O)c2cccc(Nc3nc(Nc4ccccc4)nc(Nc4ccccc4)n3)c2)cc(OC)c1OC`, 40.6%; that for `CC12CCC3c4ccccc4CCC3(CO1)C2` (stereo not given), 106%.
As for `COc1ccc(-c2nc(/C=C3\SC(=NCc4ccccc4)NC3=O)c3ccccn23)cc1`, the growth is -4.46% (active).
The result for `CCn1c(SCC(=O)c2ccc(Br)cc2)nnc1-c1ccncc1` reads 107%; that for `N#Cc1c(N)nnn1Cc1cc(=O)oc2c1ccc1ccccc12`, 99.4%.
The value for `Cc1cc2c(O)c(-c3cc(Cl)ccc3Cl)c3sc(=O)oc3c2cc1C` was 85.3%; that for `CN(C)c1ccc(Nc2cc(-c3cccc(OC(F)(F)F)c3)nc3ccc(N4CCCC4)cc23)cc1` was -30.2% (active).
As to `COc1cnc2c(c1)C(=O)c1c-2n(CCCNCCO)c(=O)c2ccncc12`, the growth was 58.8%.
As to `C=C1C(=O)O[C@H]2[C@H]1CC/C(COC(=O)CSCCSCC(=O)OC/C1=C/CC[C@@]3(C)O[C@H]3[C@H]3OC(=O)C(=C)[C@@H]3CC1)=C\CC[C@@]1(C)O[C@@H]21`, the growth is 59.5%.
The value for `C[C@@H]1CCC[C@H]1CC(N)C(=O)O` (stereo not given in full) was 104%; that for `O=C(O)CCCN1C(=O)/C(=C/C(Cl)=C/c2ccccc2)SC1=S` was 3.81% (active); that for `CC(C)c1ccc(NC(=O)Nc2ccc(NC(=O)CCCC(=O)NOCc3ccccc3)cc2)cc1` was 99.1%.
The value for `O=C(c1ccc(-c2nc(CSc3nc4ccccc4s3)no2)cc1)N1CCSCC1` was 52.7%; that for `COc1ccc(N2CCC(=O)NC2=S)cc1` was 98%.
For the compound `C=C(C)[C@@H]1CC[C@]2(C(=O)NCCNCCN)CC[C@]3(C)[C@H](CC[C@@H]4[C@@]5(C)C/C(=C/c6ccncc6)C(=O)C(C)(C)[C@@H]5CC[C@]43C)[C@@H]12`, the growth is 101%.
The value for `Cc1ccc(CNc2ccc(Cl)cc2NCc2ccc(C)c(O)c2)cc1O` was 15.4%.
On to `Cc1ccc(-c2nc(/C=C3/C(=O)Nc4ccccc43)c3ccccn23)cc1`, for which the growth is 75.6%.
The value for `CC(C)(C)c1cc(-c2nc3ccc(N4CCN(S(C)(=O)=O)CC4)cc3[nH]2)cc(C(C)(C)C)c1O` was 93.1%; that for `O=C(Nc1ccc(NC(=O)c2cc(=O)[nH]c3ccccc23)cc1)Nc1cccc(C(F)(F)F)c1` was 103%.
With `CC1(c2ccccc2O)NN=C(/N=C/c2cccc([N+](=O)[O-])c2)N1C(Cc1c[nH]c2ccccc12)C(=O)O` (stereo not given), the growth is 97.1%.
As to `C1=C(N2CCCC2)CCC1`, the growth is 104%.
As to `Cc1cnc(C(=O)NNc2nc3sc4c(c3c(=O)n2C)C(C)CCC4)cn1` (stereo not given), the growth was 1.29% (active).
The value for `CCCCOC(=O)OCc1cc(=O)c(O)co1` was 108%; that for `Clc1ccc(CNc2c3ccccc3nc3ccccc23)cc1` was 36.7%; that for `CN1CCN(c2ccc(NC(=O)c3nc4ccc5[nH]ncc5c4c4c3CCCC4)cc2C(F)(F)F)CC1` was 70%.
The result for `N#C/C(=C\c1ccc(-c2ccc(Cl)cc2)o1)C(=O)Nc1ncc(Cc2ccc(Cl)cc2)s1` reads 26.2%.
Take `CN(Cc1ccc(C(F)(F)F)cc1)CC(O)C(=O)Nc1ccc(Cl)cc1` (stereo not given): the growth is 39.3%.
The result for `O=[N+]([O-])c1ccc(S(=O)(=O)N2CCN(C3=NS(=O)(=O)c4ccccc4N3c3ccccc3)CC2)cc1` reads 92.9%; that for `C#CCOc1cccc(Nc2ncnc3ccc(NC(=O)CCl)cc23)c1`, -1.49% (active).

The record behind these values is PubChem BioAssay (NCI).
